Laboratory results reported in the supplement of paper PMC6555819.

Key:
Test in all cases: PBM binding z-score (relative to random genomic background probes); higher = stronger binding; sequences stand for … in GC…GCGATTGACAGCGTAGAATGAAGG
[1] = tested on: PPARg:RXRa DBDmut IVT, anti-RXR (DBD mutation: RXRa K156A/R161A, NR concentration 270 nM, RXRa partner concentration 90 nM)
In short: (§1)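 Each nuclear receptor dimer, without ligand, was incubated for 1 h on custom Agilent 4×180K protein-binding microarrays. Binding was detected with antibodies against each partner (one per run), and scanned fluorescence was regression-normalized. The binding z-scores are referenced to random human genomic background probes.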

[2] = tested on: PPARg:RXRa IVT, anti-PPARg (NR concentration 270 nM, RXRa partner concentration 90 nM)
In short: as §1

[3] = tested on: PPARg DBDmut:RXRa IVT, anti-PPARg (DBD mutation: PPARg1 K132A/R137A, NR concentration 270 nM, RXRa partner concentration 90 nM)
In short: as §1

[4] = tested on: PPARg DBDmut IVT, anti-PPARg (DBD mutation: PPARg1 K132A/R137A, NR concentration 270 nM)
In short: as §1

[5] = tested on: PPARg homodimer (NR concentration 180 nM)
In short: as §1

[6] = tested on: PXR:RXRa (NR concentration 270 nM, RXRa partner concentration 90 nM)
In short: as §1

[7] = tested on: PXR homodimer (NR concentration 270 nM)
In short: as §1

[8] = tested on: RARa:RXR (NR concentration 270 nM, RXRa partner concentration 90 nM)
In short: as §1

[9] = tested on: RARa homodimer (NR concentration 270 nM)
In short: as §1

[10] = tested on: RARb:RXRa (NR concentration 270 nM, RXRa partner concentration 90 nM)
In short: as §1

[11] = tested on: RARb homodimer (NR concentration 270 nM)
In short: as §1

[12] = tested on: RARg:RXRa (NR concentration 270 nM, RXRa partner concentration 90 nM)
In short: as §1

[13] = tested on: RARg homodimer (NR concentration 270 nM)
In short: as §1

[14] = tested on: RXRa DBDmut IVT, anti-RXR (DBD mutation: RXRa K156A/R161A, NR concentration 90 nM)
In short: as §1

[15] = tested on: RXRa homodimer (NR concentration 180 nM)
In short: as §1

[16] = tested on: THRa:RXRa (NR concentration 90 nM, RXRa partner concentration 90 nM)
In short: as §1

[17] = tested on: THRa homodimer (NR concentration 90 nM)
In short: as §1

[18] = tested on: VDR homodimer (NR concentration 270 nM)
In short: as §1

Row | Sequence | PBM binding z-score [1] | PBM binding z-score [2] | PBM binding z-score [3] | PBM binding z-score [4] | PBM binding z-score [5] | PBM binding z-score [6] | PBM binding z-score [7] | PBM binding z-score [8] | PBM binding z-score [9] | PBM binding z-score [10] | PBM binding z-score [11] | PBM binding z-score [12] | PBM binding z-score [13] | PBM binding z-score [14] | PBM binding z-score [15] | PBM binding z-score [16] | PBM binding z-score [17] | PBM binding z-score [18]
1 | CCTAGCAGGCCAATCTGGGTCACTCAGGGCTTGA | 3.91 | 4.83 | 0.915 | -1.07 | 0.808 | 0.386 | -0.579 | 1.64 | -0.57 | 1.35 | 2.15 | 0.923 | 1.06 | 0.0967 | 0.498 | 3.58 | 0.158 | -0.303
2 | TGGCAAAGTTCAAAGGTAACGTAAGTATCCACAC | -0.0424 | 3.1 | 0.662 | 1.12 | 3.45 | 5.58 | 4.43 | 6.87 | 1.43 | 5.11 | 4.03 | 6.21 | 5.81 | 4.22 | 7.78 | 3.41 | -0.0262 | 4.04
3 | TCAGGCAGGTGAAGGTAACTCAGGTACGCAGTCG | 1.55 | 1.14 | -0.774 | -0.917 | 0.554 | 0.0794 | -0.029 | 0.355 | -0.103 | 0.92 | 0.705 | 0.13 | -0.00372 | 0.635 | 0.357 | 1.52 | 0.723 | 0.051
4 | TGTCAAAGTTCAAAGGTAACGAAAGTATCCACAC | 0.62 | 4.53 | 1.27 | 1.66 | 3.32 | 5.76 | 3.79 | 6.83 | 1.29 | 5.22 | 3.89 | 6.36 | 6.02 | 4.4 | 7.81 | 2.97 | 0.0782 | 4.73
5 | AGTCAAAGTTCAGGACGCGGTAACGTAAAGCACG | -0.435 | 1.23 | -0.53 | -0.304 | 1.62 | 2.37 | 0.876 | 2.21 | 0.353 | 4.19 | 3.04 | 4.4 | 4.94 | 2.98 | 2.78 | 2.74 | 1.23 | 1.79
6 | TCATCTAGGTAAACAGGTGAAAGTCCGTAAGTTA | 4.8 | 5.11 | 1.31 | 1.14 | 0.609 | 0.409 | 0.487 | 0.888 | 0.849 | 0.534 | 0.582 | 0.394 | 0.147 | 1.26 | 0.645 | 0.888 | 0.459 | 0.0533
7 | TATACAGAGTCAAAGGCCAGAGTACGAATGTCGA | -0.677 | 0.809 | 0.657 | 0.798 | 0.172 | 0.3 | 0.152 | 0.733 | -0.267 | 1.19 | 0.843 | 0.902 | 1.01 | -0.862 | 1.03 | -0.0396 | -0.776 | 0.0199
8 | ACTATGAGTTGAGACGAGGGCAACCGATAGGTTG | -0.225 | 0.397 | 0.408 | -0.21 | 0.118 | 3.34 | 0.321 | 1.23 | -0.00647 | 1.32 | 1.27 | 1.15 | 1.14 | 0.701 | 0.821 | 3.63 | 0.024 | 0.979
